Test results reported in article PMC11006913.
Numbering of substitutions follows the chain as printed.

Legend:
Assay in all cases: PBM; 200 nM protein, PBS
Settings in all cases: dsDNA, one strand shown
PAX4 [1] = target: T1, PAX4 (Homo sapiens, UniProt O43316 9-242, R200K)
T1 sequence: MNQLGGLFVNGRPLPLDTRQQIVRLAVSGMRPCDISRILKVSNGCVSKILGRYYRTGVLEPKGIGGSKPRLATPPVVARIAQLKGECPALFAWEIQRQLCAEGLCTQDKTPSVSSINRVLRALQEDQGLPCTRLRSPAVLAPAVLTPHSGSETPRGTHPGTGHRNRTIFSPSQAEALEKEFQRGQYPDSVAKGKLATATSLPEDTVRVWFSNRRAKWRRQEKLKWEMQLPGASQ

PAX4 [2] = target: T2, PAX4 (Homo sapiens, UniProt O43316 9-242)
T2 sequence: T1 sequence with K192R

ALX3 [3] = target: ALX3 (Homo sapiens, UniProt O95076 139-225, N203Q)
Sequence of ALX3 (Homo sapiens, UniProt O95076 139-225, N203Q) (O95076 139-225 N203Q): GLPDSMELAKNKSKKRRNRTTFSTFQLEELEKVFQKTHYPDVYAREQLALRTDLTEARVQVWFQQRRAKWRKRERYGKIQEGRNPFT

PAX4 [4] = target: T3, PAX4 (Homo sapiens, UniProt O43316 9-242, R200Q)
T3 sequence: T1 sequence with K192Q

PAX4 [5] = target: T4, PAX4 (Homo sapiens, UniProt O43316 9-242, F177V)
T4 sequence: T1 sequence with F169V, K192R

ALX3 [6] = target: ALX3 (Homo sapiens, UniProt O95076 139-225)
Sequence of ALX3 (Homo sapiens, UniProt O95076 139-225) (O95076 139-225): as the sequence (O95076 139-225 N203Q) above, with Q65N counted along it

PAX4 [7] = target: T5, PAX4 (Homo sapiens, UniProt O43316 9-242, F177Y)
T5 sequence: T1 sequence with F169Y, K192R

ALX3 [8] = target: ALX3 (Homo sapiens, UniProt O95076 139-225, L168Q)
Sequence of ALX3 (Homo sapiens, UniProt O95076 139-225, L168Q) (O95076 139-225 L168Q): as the sequence (O95076 139-225 N203Q) above, with L30Q, Q65N counted along it

ALX3 [9] = target: ALX3 (Homo sapiens, UniProt O95076 139-225, L168V)
Sequence of ALX3 (Homo sapiens, UniProt O95076 139-225, L168V) (O95076 139-225 L168V): as the sequence (O95076 139-225 N203Q) above, with L30V, Q65N counted along it

PAX4 [10] = target: T6, PAX4 (Homo sapiens, UniProt O43316 9-242, R227W)
T6 sequence: T1 sequence with K192R, R219W

ALX3 [11] = target: ALX3 (Homo sapiens, UniProt O95076 139-225, N203S)
Sequence of ALX3 (Homo sapiens, UniProt O95076 139-225, N203S) (O95076 139-225 N203S): as the sequence (O95076 139-225 N203Q) above, with Q65S counted along it

HOXD13 [12] = target: HOXD13 (Homo sapiens, UniProt P35453 263-343, T313R)
Sequence of HOXD13 (Homo sapiens, UniProt P35453 263-343, T313R) (P35453 263-343 T313R): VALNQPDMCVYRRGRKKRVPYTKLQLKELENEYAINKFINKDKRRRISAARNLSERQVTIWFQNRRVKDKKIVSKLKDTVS

HOXD13 [13] = target: HOXD13 (Homo sapiens, UniProt P35453 263-343)
Sequence of HOXD13 (Homo sapiens, UniProt P35453 263-343) (P35453 263-343): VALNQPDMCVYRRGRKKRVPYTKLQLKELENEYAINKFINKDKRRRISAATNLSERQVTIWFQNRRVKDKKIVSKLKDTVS

HOXD13 [14] = target: HOXD13 (Homo sapiens, UniProt P35453 263-343, T313A)
Sequence of HOXD13 (Homo sapiens, UniProt P35453 263-343, T313A) (P35453 263-343 T313A): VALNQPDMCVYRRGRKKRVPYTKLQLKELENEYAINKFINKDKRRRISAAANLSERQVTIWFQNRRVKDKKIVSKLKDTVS

PITX2 = PITX2 (Homo sapiens, UniProt Q99697 72-157)

Sequence	binding signal (PAX4 [1])	binding signal (PAX4 [2])	binding signal (ALX3 [3])	binding signal (PAX4 [4])	binding signal (PAX4 [5])	binding signal (ALX3 [6])	binding signal (PAX4 [7])	binding signal (ALX3 [8])	binding signal (ALX3 [9])	binding signal (PAX4 [10])	binding signal (ALX3 [11])	binding signal (HOXD13 [12])	binding signal (HOXD13 [13])	binding signal (HOXD13 [14])	binding signal (PITX2)
CGGCTGAG	9.44 upbm affinity estimate (log intensity, higher = more binding, comparable within an allelic series)	9.36 upbm affinity estimate (log intensity, higher = more binding, comparable within an allelic series)	7.73 upbm affinity estimate (log intensity, higher = more binding, comparable within an allelic series)	9.42 upbm affinity estimate (log intensity, higher = more binding, comparable within an allelic series)	9.34 upbm affinity estimate (log intensity, higher = more binding, comparable within an allelic series)	7.82 upbm affinity estimate (log intensity, higher = more binding, comparable within an allelic series)	9.23 upbm affinity estimate (log intensity, higher = more binding, comparable within an allelic series)	7.79 upbm affinity estimate (log intensity, higher = more binding, comparable within an allelic series)	7.77 upbm affinity estimate (log intensity, higher = more binding, comparable within an allelic series)	9.35 upbm affinity estimate (log intensity, higher = more binding, comparable within an allelic series)	7.7 upbm affinity estimate (log intensity, higher = more binding, comparable within an allelic series)	–	–	–	–
CGGCTTTC	9.21 upbm affinity estimate (log intensity, higher = more binding, comparable within an allelic series)	9.26 upbm affinity estimate (log intensity, higher = more binding, comparable within an allelic series)	–	9.27 upbm affinity estimate (log intensity, higher = more binding, comparable within an allelic series)	9.3 upbm affinity estimate (log intensity, higher = more binding, comparable within an allelic series)	–	9.24 upbm affinity estimate (log intensity, higher = more binding, comparable within an allelic series)	–	–	9.29 upbm affinity estimate (log intensity, higher = more binding, comparable within an allelic series)	–	9.51 upbm affinity estimate (log intensity, higher = more binding, comparable within an allelic series)	9.48 upbm affinity estimate (log intensity, higher = more binding, comparable within an allelic series)	9.54 upbm affinity estimate (log intensity, higher = more binding, comparable within an allelic series)	–
CGGCGTCA	9.36 upbm affinity estimate (log intensity, higher = more binding, comparable within an allelic series)	9.43 upbm affinity estimate (log intensity, higher = more binding, comparable within an allelic series)	–	9.37 upbm affinity estimate (log intensity, higher = more binding, comparable within an allelic series)	9.21 upbm affinity estimate (log intensity, higher = more binding, comparable within an allelic series)	–	9.24 upbm affinity estimate (log intensity, higher = more binding, comparable within an allelic series)	–	–	9.35 upbm affinity estimate (log intensity, higher = more binding, comparable within an allelic series)	–	9.54 upbm affinity estimate (log intensity, higher = more binding, comparable within an allelic series)	9.49 upbm affinity estimate (log intensity, higher = more binding, comparable within an allelic series)	9.61 upbm affinity estimate (log intensity, higher = more binding, comparable within an allelic series)	8.08 upbm affinity estimate (log intensity, higher = more binding, comparable within an allelic series)
